According to PubChem BioAssay AID1159580 (chemical genetic matrix, 2015):
The whole screen tested about 5,500 compounds, of which about 2,000 (36%) were called active. About 18% were inconclusive and are not listed. Rule as the data show it: active = normalized growth mostly below about 0.91 (no sharp cut-off); inconclusive = no clear call, values can overlap the other calls; inactive = mostly above about 0.92. Some of the results follow.

Assay: chemical genetic growth profiling, strain panel (AID 1159580);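 also: tested at 20 µM; growth read once vehicle control cultures reached saturation at 30 °C; 1 = growth at the plate median or of vehicle wells; lower values mean less growth of the strain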
Settings: S. cerevisiae deletion strains, growth OD

Measured: normalized growth

C[C@@H](N)CO
inactive: locus YAL021C, strain ccr4, stronger effect = lower value 0.998 | locus YAL026C, strain drs2, stronger effect = lower value 0.992 | locus YAL030W, strain snc1, stronger effect = lower value 0.985 | locus YBL061C, strain skt5, stronger effect = lower value 0.994 | locus YBR009C, strain hhf1, stronger effect = lower value 1.01 | locus YBR023C, strain chs3, stronger effect = lower value 0.987 | locus YBR171W, strain sec66, stronger effect = lower value 0.967 | locus YBR231C, strain swc5, stronger effect = lower value 0.991 | locus YBR279W, strain paf1, stronger effect = lower value 0.987 | locus YCL011C, strain gbp2, stronger effect = lower value 0.997 | locus YCL016C, strain dcc1, stronger effect = lower value 0.991 | locus YCL069W, strain vba3, stronger effect = lower value 0.988 | locus YCR088W, strain abp1, stronger effect = lower value 0.993 | locus YDL005C, strain med2, stronger effect = lower value 0.961 | locus YDL040C, strain nat1, stronger effect = lower value 0.976 | locus YDR001C, strain nth1, stronger effect = lower value 0.983 | locus YDR069C, strain doa4, stronger effect = lower value 0.967 | locus YDR137W, strain rgp1, stronger effect = lower value 0.979 | locus YDR159W, strain sac3, stronger effect = lower value 0.972 | locus YDR195W, strain ref2 0.954 | locus YDR297W, strain sur2, stronger effect = lower value 1 | locus YDR334W, strain swr1, stronger effect = lower value 0.989 | locus YDR335W, strain msn5, stronger effect = lower value 0.995 | locus YDR392W, strain spt3, stronger effect = lower value 0.979 | locus YEL003W, strain gim4, stronger effect = lower value 0.997 | locus YEL037C, strain rad23, stronger effect = lower value 1 | locus YEL061C, strain CIN8 (second series), stronger effect = lower value 1.01 | locus YER015W, strain faa2, stronger effect = lower value 0.989 | locus YER016W, strain bim1, stronger effect = lower value 0.996 | locus YER111C, strain swi4, stronger effect = lower value 0.973 | locus YER155C, strain BEM2 (second series), stronger effect = lower value 0.984 | locus YFR010W, strain ubp6, stronger effect = lower value 1 | locus YGL167C, strain pmr1, stronger effect = lower value 0.984 | locus YGL173C, strain kem1, stronger effect = lower value 1 | locus YGL227W, strain vid30, stronger effect = lower value 0.973 | locus YGL240W, strain doc1, stronger effect = lower value 1.01 | locus YGL253W, strain hxk2, stronger effect = lower value 0.989 | locus YHR013C, strain ard1, stronger effect = lower value 1 | locus YHR027C, strain rpn1, stronger effect = lower value 0.995 | locus YHR030C, strain SLT2, stronger effect = lower value 0.984 | locus YHR079C, strain IRE1, stronger effect = lower value 0.974 | locus YHR142W, strain chs7, stronger effect = lower value 0.98 | locus YJL092W, strain hpr5, stronger effect = lower value 0.996 | locus YJL095W, strain BCK1 (second series), stronger effect = lower value 0.996 | locus YJL095W, strain BCK1, stronger effect = lower value 0.975 | locus YJL115W, strain asf1, stronger effect = lower value 1 | locus YJL129C, strain trk1, stronger effect = lower value 0.989 | locus YJL154C, strain vps35, stronger effect = lower value 0.996 | locus YJL164C, strain tpk1, stronger effect = lower value 1.01 | locus YJL166W, strain qcr8, stronger effect = lower value 1 | locus YJL187C, strain SWE1, stronger effect = lower value 0.988 | locus YJR066W, strain TOR1, stronger effect = lower value 0.914 | locus YKL160W, strain elf1, stronger effect = lower value 0.968 | locus YKR026C, strain gcn3, stronger effect = lower value 0.995 | locus YKR091W, strain srl3, stronger effect = lower value 0.977 | locus YLL001W, strain dnm1, stronger effect = lower value 0.986 | locus YLL026W, stronger effect = lower value 0.994 | locus YLL041C, strain sdh2, stronger effect = lower value 0.997 | locus YLR027C, strain aat2, stronger effect = lower value 0.999 | locus YLR113W, strain HOG1, stronger effect = lower value 1.02 | locus YLR221C, strain rsa3, stronger effect = lower value 1.01 | locus YLR258W, strain gsy2, stronger effect = lower value 0.995 | locus YLR262C, strain YPT6 (second series), stronger effect = lower value 0.973 | locus YLR320W, strain mms22, stronger effect = lower value 1.01 | locus YLR342W, strain FKS1, stronger effect = lower value 0.987 | locus YLR357W, strain rsc2, stronger effect = lower value 0.954 | locus YLR370C, strain arc18, stronger effect = lower value 0.996 | locus YLR384C, strain iki3, stronger effect = lower value 1.01 | locus YML120C, strain ndi1, stronger effect = lower value 0.983 | locus YMR058W, strain fet3, stronger effect = lower value 1.02 | locus YMR125W, strain sto1, stronger effect = lower value 0.947 | locus YMR129W, stronger effect = lower value 0.994 | locus YMR205C, strain PFK2, stronger effect = lower value 1.01 | locus YMR231W, strain pep5, stronger effect = lower value 0.984 | locus YNL071W, strain lat1, stronger effect = lower value 1.01 | locus YNL183C, strain NPR1, stronger effect = lower value 0.901 | locus YNL209W, strain ssb2, stronger effect = lower value 0.974 | locus YNL248C, strain rpa49, stronger effect = lower value 0.942 | locus YNL322C, strain KRE1 (second series), stronger effect = lower value 0.973 | locus YNR049C, strain mso1, stronger effect = lower value 0.981 | locus YOR001W, strain rrp6, stronger effect = lower value 1.01 | locus YOR070C, strain gyp1, stronger effect = lower value 0.986 | locus YOR080W, strain dia2, stronger effect = lower value 0.969 | locus YOR083W, strain WHI5, stronger effect = lower value 0.94 | locus YOR106W, strain vam3, stronger effect = lower value 0.964 | locus YOR231W, strain MKK1, stronger effect = lower value 0.974 | locus YOR265W, strain rbl2, stronger effect = lower value 0.992 | locus YOR270C, strain vph1, stronger effect = lower value 0.976 | locus YOR290C, strain snf2, stronger effect = lower value 0.984 | locus YPL051W, strain arl3, stronger effect = lower value 0.99 | locus YPL078C, strain atp4, stronger effect = lower value 0.976 | locus YPL106C, strain sse1, stronger effect = lower value 0.973 | locus YPL240C, strain hsp82, stronger effect = lower value 0.995 | locus YPL256C, strain CLN2, stronger effect = lower value 0.988
